{
  "source": "PubChem BioAssay AID720711",
  "about": "(National Center for Advancing Translational Sciences (NCATS), 2013)",
  "note": "Hit rate of the full screen: of about 360,000 compounds, about 290 (0.081%) were called active. Calls come from the whole dose curve; as a rule, active = well fitted activation curve with a large enough effect; inconclusive = small, poorly fitted or top-dose-only effect; inactive = no such curve, though single readings can be large or run the other way. Shown is part of a subset that was picked to be rich in actives. Entries that show only a call come without a potency. Potency is the fitted concentration of half-maximal effect.",
  "data": [
    {"target": "Rap guanine nucleotide exchange factor 4 (Homo sapiens) (UniProt Q8WZA2)", "sequence (Q8WZA2 whole entry, looked up)": "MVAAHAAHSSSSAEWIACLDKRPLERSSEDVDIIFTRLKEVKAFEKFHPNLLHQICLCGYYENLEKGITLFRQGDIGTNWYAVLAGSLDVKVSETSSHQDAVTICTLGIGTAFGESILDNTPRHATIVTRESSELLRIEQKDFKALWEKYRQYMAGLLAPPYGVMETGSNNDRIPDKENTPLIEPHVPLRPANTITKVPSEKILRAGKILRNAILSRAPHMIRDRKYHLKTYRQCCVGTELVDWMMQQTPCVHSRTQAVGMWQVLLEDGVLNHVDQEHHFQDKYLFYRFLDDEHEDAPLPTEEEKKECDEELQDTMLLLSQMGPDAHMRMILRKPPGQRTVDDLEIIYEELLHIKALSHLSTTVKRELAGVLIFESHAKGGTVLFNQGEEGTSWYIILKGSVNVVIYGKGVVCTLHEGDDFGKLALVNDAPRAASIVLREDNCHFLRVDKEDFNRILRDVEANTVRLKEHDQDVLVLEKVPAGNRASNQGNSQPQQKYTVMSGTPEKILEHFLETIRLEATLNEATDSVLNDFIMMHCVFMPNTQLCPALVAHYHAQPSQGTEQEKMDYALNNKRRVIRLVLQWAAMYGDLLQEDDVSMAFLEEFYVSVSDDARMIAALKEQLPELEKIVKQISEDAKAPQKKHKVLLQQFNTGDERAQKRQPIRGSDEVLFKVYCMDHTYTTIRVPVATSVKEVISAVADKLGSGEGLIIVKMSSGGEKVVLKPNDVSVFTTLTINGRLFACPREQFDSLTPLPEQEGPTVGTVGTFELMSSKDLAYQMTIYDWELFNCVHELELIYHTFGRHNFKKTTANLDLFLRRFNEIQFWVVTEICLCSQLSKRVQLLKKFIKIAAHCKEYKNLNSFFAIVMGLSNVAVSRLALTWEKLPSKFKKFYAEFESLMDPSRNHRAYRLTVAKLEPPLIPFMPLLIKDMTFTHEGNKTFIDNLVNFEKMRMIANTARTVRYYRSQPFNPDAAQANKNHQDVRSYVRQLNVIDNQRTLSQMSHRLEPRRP", "assay": "qHTS for Agonist of cAMP-regulated guanine nucleotide exchange factor 4 (EPAC2): primary screen; note: nearly all actives have a fitted effect of over 50% in size", "settings": "biochemical qHTS; Potency: EPAC2 activation; series mostly up to 154 µM", "from_the_text": "In multi-cellular eukaryotic organisms, the effects of cAMP are transduced by two ubiquitously-expressed intracellular cAMP receptors, the classic protein kinase A/cAMP-dependent protein kinase (PKA/cAPK) and the more recently discovered exchange protein directly activated by cAMP/cAMP-regulated guanine nucleotide exchange factor (EPAC/cAMP-GEF). Both PKA and EPAC are ubiquitously expressed in all tissues, and an increase in intracellular cAMP levels will lead to the activation of both PKA and EPAC. Therefore, careful dissections of the individual role and relative contribution of EPAC and PKA within the overall cAMP signaling in various model systems are critical for further elucidating the mechanism of cAMP signaling. To date no EPAC-specific antagonists and agonist, as well as isoform-specific agonists have been reported, and developing EPAC-specific pharmacological probes to determine the physiological functions that EPAC play in the overall cAMP-mediated signaling remains a major challenge within the research field. Furthermore, identified regulators of EPAC may lead to new mechanism-based therapeutic strategies specifically targeting the EPAC / cAMP-signaling components as EPAC has been implicated to play important roles in major human pathological conditions such as diabetes, heart disease, and cancer.\nThis qHTS will be used to screen the Molecular Libraries Small Molecule Repository (MLSMR) as a concentration-titration series using the NCGC unique quantitative screening (qHTS) platform to find activators for EPAC2. In addition, this assay will also be used as a counterscreen for the EPAC1 qHTS. This fluorescent based assay is developed and validated for EPAC2 that measures exchange using EPAC effector Rap1 complex with BODIPY-GDP, a GDP analog with a tethered fluorophores. Activators are identified by monitoring the change in fluorescence signal as the exchanged free BODIPY-GDP has a reduced fluorescence compared to Rap1-bound BODIPY-GDP. […] in signal (activation) is the desired outcome for the EPAC2 agonist while no activity in this assay is desired for the EPAC1 agonist counterscreen.\n[1] de Rooij, J., Zwartkruis, F. J., Verheijen, M. H., Cool, R. H., Nijman, S. M., Wittinghofer, A., and Bos, J.L. (1998) Nature 396, 474-477\n[2] Kawasaki, H., Springett, G. M., Mochizuki, N., Toki, S., Nakaya, M., Matsuda, M., Housman, D. E., and Graybiel, A. M. (1998) Science 282, 2275-2279\nNIH Chemical Genomics Center [NCGC]\nNIH Molecular Libraries Probe Centers Network [MLPCN]\nAssay Submitter (PI): Xiaodong Cheng, The University of Texas, Medical Branch\nBriefly, three uL of reagents (100 nM EPAC2, 250 nM RAP1B-BODIPY-GDP, 50 uM GDP) were dispensed into a 1536-well Greiner black solid-bottom medium binding assay plate. Controls and test compounds (23 nL) were transferred to the plate via a Kalypsys pin tool equipped with a 1536-pin array. The plates were centrifuged at 1,000 rpm for 15 seconds followed by 5 minute incubation at room temperature. The assay plates were read at 5 minute intervals for 30 minutes in the ViewLux plate reader using 480nm excitation and 540nm emission filters. The results were normalized to the agonist positive control of 6.5 mM cAMP.", "values": [
      {"smiles": "Cc1nnc(N(Cc2ccco2)C(=O)c2ccno2)s1", "Potency": "inactive"},
      {"smiles": "CCc1ccccc1N(CC(=O)NCC1CCCO1)C(=O)CCC(=O)Nc1nccs1", "note": "(stereo not drawn)", "Potency": "inactive"},
      {"smiles": "C=CCNC(=O)CCCC(=O)NCC=C", "Potency": "inactive"},
      {"smiles": "CCN(CC(=O)Nc1cccc(S(N)(=O)=O)c1)Cc1nc2ccccc2c(=O)[nH]1", "Potency": "inactive"},
      {"smiles": "CCOC(=O)[C@]12CCCC=C1N(CCC1=CCCCC1)C(=O)[C@H](CC(=O)N1CCCCC1)C2", "Potency": "inactive"},
      {"smiles": "COc1cccc(N(CC(=O)NC2CCCC2)C(=O)CCCC(=O)Nc2ccccn2)c1", "Potency": "inactive"},
      {"smiles": "Cc1ccc(SCC(=O)c2cc(C)c(OC(=S)N(C)C)c(C)c2)cc1", "Potency": "inactive"},
      {"smiles": "CC1Cc2ccccc2N1S(=O)(=O)c1c(N)n(C)c(=O)n(C)c1=O", "note": "(stereo not drawn)", "Potency": "inactive"},
      {"smiles": "Cc1ccc(CSc2nsc(C)c2C#N)cc1", "Potency": "inactive"},
      {"smiles": "COCc1cc(C)nc2sc(C(=O)NC3CCCCC3)c(N)c12", "Potency": "inactive"},
      {"smiles": "C[n+]1ccc(/C=C/c2c[nH]c3ccccc23)cc1", "Potency": "100 µM (active)"},
      {"smiles": "CC(=O)Oc1ccc(-c2cccc(C(=O)N3CCCCC3)c2)cc1", "Potency": "inactive"},
      {"smiles": "CCOC(=O)c1cnn(Cc2ccccc2Cl)c1N", "Potency": "inactive"},
      {"smiles": "COc1ccc2c(CC(=O)OCC(=O)NC(N)=O)coc2c1", "Potency": "inactive"},
      {"smiles": "CC12c3ccccc3C(c3ccccc31)C1C(=O)N(Cc3cccnc3)C(=O)C12", "note": "(stereo not drawn)", "Potency": "inactive"},
      {"smiles": "COc1cccc(NC(=O)CSc2nnc(Cc3ccc(OC)c(OC)c3)o2)c1", "Potency": "inactive"},
      {"smiles": "COC(=O)Cc1csc(/N=C/c2c(O)n(-c3cccc(C(F)(F)F)c3)c(=O)c3ccccc23)n1", "Potency": "inactive"},
      {"smiles": "CSCc1cc(N(C)C)nc(SCc2ccc(Cl)cc2Cl)n1", "Potency": "inactive"},
      {"smiles": "CC(Sc1ccccc1F)C(=O)Nc1cccc(S(=O)(=O)N2CCOCC2)c1", "note": "(stereo not drawn)", "Potency": "inactive"},
      {"smiles": "CN(CCNC(=O)c1cc2c(-c3ccccc3F)nn(C)c2s1)C1CCCCC1", "Potency": "inactive"},
      {"smiles": "CCc1noc(C)c1C(=O)N1CCCC(N2CCN(c3ccc(F)cc3)CC2)C1", "note": "(stereo not drawn)", "Potency": "inactive"},
      {"smiles": "CCOC(=O)c1ccccc1NC(=O)c1c(N)n(C)c(=O)[nH]c1=O", "Potency": "inactive"},
      {"smiles": "O=C(O)C1OC(C(=O)O)C2C1C(F)(F)C2(F)F", "note": "(stereo not drawn)", "Potency": "inactive"},
      {"smiles": "O=C1CCc2cc(S(=O)(=O)N3CCC(C(=O)NCc4ccccc4Cl)CC3)ccc2N1", "Potency": "inactive"},
      {"smiles": "N#CCCn1cnc2ccccc21", "Potency": "inactive"},
      {"smiles": "CSc1cc(C)[nH]c(=O)n1", "Potency": "inactive"},
      {"smiles": "CCC(C(=O)NCCC(C)C)N(Cc1ccccc1Cl)C(=O)c1snc(C(N)=O)c1N", "note": "(stereo not drawn)", "Potency": "inactive"},
      {"smiles": "CCN(Cc1ccccc1)S(=O)(=O)c1cc(C(=O)O)ccc1OC", "Potency": "inactive"},
      {"smiles": "O=C(CNC(c1ccccc1)c1ccccc1)Nc1ccc(F)cc1", "Potency": "inactive"},
      {"smiles": "CCCC(=O)NC(=S)Nc1ccc(CN2CCOCC2)cc1", "Potency": "inactive"},
      {"smiles": "Cc1cccc(-n2c(O)c(C=Nc3ccccc3N)c(=O)[nH]c2=O)c1", "Potency": "inactive"},
      {"smiles": "COc1cccc(N=c2oc3c(C)ncc(CO)c3cc2C(N)=O)c1", "Potency": "inactive"},
      {"smiles": "CSc1nnnn1-c1c(C)cc(C)cc1C", "Potency": "inactive"},
      {"smiles": "O=C(Nc1ccccc1)Oc1cccc2cccnc12", "Potency": "inactive"},
      {"smiles": "NC(=O)COC(=O)c1sc2cc(F)ccc2c1Cl", "Potency": "inactive"},
      {"smiles": "COC(C(=O)NCc1ccccc1C)c1ccccc1", "note": "(stereo not drawn)", "Potency": "inactive"},
      {"smiles": "CCCCn1c(N)c(N(CCC(C)C)C(=O)c2ccc(COc3ccccc3)o2)c(=O)[nH]c1=O", "Potency": "inactive"},
      {"smiles": "CC(C(=O)NC1CCCC1)N(c1ccc(Oc2ccccc2)cc1)S(C)(=O)=O", "note": "(stereo not drawn)", "Potency": "inactive"},
      {"smiles": "COc1ccc(-n2nc(C(=O)NCC(=O)N3CCC(C(N)=O)CC3)c3ccccc3c2=O)cc1OC", "Potency": "inactive"},
      {"smiles": "CCN=C1S/C(=C\\c2cc(Br)ccc2OCC(=O)OCC)C(=O)N1CC", "Potency": "inactive"},
      {"smiles": "CC(C)CNC(=O)/C=C/C(=O)O", "Potency": "inactive"},
      {"smiles": "CCOc1cccc(C(=O)Nc2cnn(Cc3ccccc3)c2)c1", "Potency": "inactive"},
      {"smiles": "NC(=O)COc1ccc(NC(=O)c2ccccc2-c2ccccc2)cc1", "Potency": "inactive"},
      {"smiles": "O=C(CNC(=O)c1ccccc1F)OCC(=O)c1c[nH]c2ccccc12", "Potency": "inactive"},
      {"smiles": "Cc1ccc2c(CC(=O)NCc3cccs3)coc2c1", "Potency": "inactive"},
      {"smiles": "C[C@@H](C(=O)N1CCNCC1)n1cc(CCC(=O)O)nn1", "Potency": "inactive"},
      {"smiles": "COCC1CCN(C(=O)C2CCC(=O)N(CC3CCCCC3)C2)CC1", "note": "(stereo not drawn)", "Potency": "inactive"},
      {"smiles": "CC(=O)[C@@]12O[C@@H]1C[C@H]1[C@@H]3CC[C@H]4C[C@@H](O)CC[C@]4(C)[C@H]3CC[C@@]12C", "Potency": "inactive"},
      {"smiles": "COc1ccc(CNC(=O)C[C@H]2C[C@H](C(=O)N3CCOCC3)[C@@]3(CCC4CCCC4)c4[nH]c5ccc(Cl)cc5c4CCN3C2=O)cc1OC", "Potency": "inactive"},
      {"smiles": "Cc1ccc(NC(=S)N2CCCC(c3ccccc3)=N2)cc1", "Potency": "inactive"},
      {"smiles": "Nc1ccc2nn(-c3ccc(Cl)cc3)nc2c1", "Potency": "inactive"},
      {"smiles": "CCN(CC)c1ccc2oc(=O)c(C)nc2c1", "Potency": "100 µM (active)"},
      {"smiles": "COc1ccc(-c2onc3ccc(C(C)=O)cc23)cc1", "Potency": "50.1 µM (active)"},
      {"smiles": "CCOC(=O)/C(C#N)=C/c1ccc(N2CCCCC2)cc1", "Potency": "79.4 µM (active)"},
      {"smiles": "Cc1nc2ccc(S(=O)(=O)N(C)CC(=O)NC(C)c3ccccc3)cc2s1", "note": "(stereo not drawn)", "Potency": "inactive"},
      {"smiles": "COC(=O)[C@@]12C[C@@H](CC(=O)NCCCCc3ccccc3)C(=O)N(Cc3ccccc3)C1=CCC(C)(C)C2", "Potency": "inactive"},
      {"smiles": "COc1ccc(S(=O)(=O)NCC(c2ccco2)N2CCOCC2)cc1", "note": "(stereo not drawn)", "Potency": "inactive"},
      {"smiles": "CCCCCC(=O)N1CCN(S(=O)(=O)c2ccc3c(c2)OCCCO3)CC1", "Potency": "inactive"}
    ]}
  ]
}
